From PubChem
The sample as a whole holds a higher share of hits than the screen did.
DUX4 txn inh: inhibitors of DUX4-driven ZSCAN4 reporter expression, primary screen, 293T cells, Gaussia and Italica luciferase. 293T-iDUX4 ZSCAN4-Gaussia luciferase reporter, 24 h; hits give low values. activity change, negative = inhibition, % (no concentration beside the values). 0.8% of 37,000 active;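 active means mean inhibition of at least 10% in the main channel, exceeding the control channel by a set limit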
Each line names hits and unclear results; the compound was inactive in the other large screens.

O=C(Cc1ccccc1)N1CCCCN2[C@H](CO)[C@@H](c3ccc(C#CC4(O)CCCC4)cc3)[C@@H]2C1	none
O=C(Cc1ccncc1)N1CCCCN2[C@H](CO)[C@H](c3ccc(C#Cc4ccccc4F)cc3)[C@@H]2C1	DUX4 txn inh -38.5
CC=Cc1ccc2n(c1=O)C[C@H]1[C@H](CO)[C@@H](C(=O)O)[C@@H]2N1S(=O)(=O)c1ccccc1C (mixture of isomers)	none
O=C(O)[C@@H]1[C@@H](CO)[C@@H]2Cn3c(ccc(-c4ccc(F)cc4)c3=O)[C@H]1N2CC1CCCCC1	none
O=C(Cc1ccncc1)N1CCCCN2[C@H](CO)[C@@H](c3ccc(-c4ccncc4)cc3)[C@H]2C1	none
